Where a name gives a salt, the structure may show the parent alone. ± gives the standard deviation of the averaged measurements. Over roughly 3,100 compounds, “mean cytoplasmic OPP incorporation (global translation) relative to DMSO” has its median near 100; the lowest 2% begin near 56. Many of the other results were omitted from the sample, so the lowest values are more common in it than they were.

The test concerns U2OS. Put plainly: mean cytoplasmic OPP incorporation (global translation) relative to DMSO (% of DMSO); higher = more protein synthesis. The note with it: 10 µM; 24 h. As for the experimental part: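 Primary image-based screen in U2OS cells: compounds at 10 uM for 24 h, then a 1 h o-propargyl-puromycin (OPP) pulse, click labelling, and high-throughput microscopy. Mean cytoplasmic OPP intensity and nuclei count were normalised to DMSO wells within each plate (DMSO = 100) and averaged over triplicate plates.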
On to `O=C(CCCCCCC(=O)NO)NO` [Suberoyl bis-hydroxamic acid], for which the “mean cytoplasmic OPP incorporation” value was found to be 88.4. As for `Nc1ccc(-c2ccc3ncc4ccc(=O)n(-c5cccc(C(F)(F)F)c5)c4c3c2)cn1` [Torin 2], the “mean cytoplasmic OPP incorporation” value was determined as 67.6 ± 3.6.

On to `CS(=O)(=O)N1CCN(Cc2cc3nc(-c4cccc5[nH]ncc45)nc(N4CCOCC4)c3s2)CC1` [Pictilisib (GDC-0941)], for which the “mean cytoplasmic OPP incorporation” value was 73.8.

Regarding `CCCOC(=O)c1cc(O)c(O)c(O)c1` [N-Propyl gallate], the “mean cytoplasmic OPP incorporation” value was 123.

For `CC(C)CC(NC(=O)OCC1c2ccccc2-c2ccccc21)C(=O)O` (stereo unspecified), the “mean cytoplasmic OPP incorporation” value stood at 109. On to `Nc1ccccc1NC(=O)c1ccc(CNc2nccc(-c3cccnc3)n2)cc1` [Mocetinostat (MGCD0103)], for which the “mean cytoplasmic OPP incorporation” value worked out at 35.5. Take `Nc1ccccc1NC(=O)c1ccc(CNC(=O)OCc2cccnc2)cc1` [Entinostat (MS-275, SNDX-275)]: the “mean cytoplasmic OPP incorporation” value is 23.5. In the case of `COc1ccc(-c2nc(N3CCOCC3)c3sc(CN(C)c4ncc(C(=O)NO)cn4)cc3n2)cn1` it was 86.6. In the case of `Cc1cc(Cc2cc(C)cc(C(C)(C)C)c2O)c(O)c(C(C)(C)C)c1` it was 103. Take `Cc1cc(C(=O)NNCc2ccccc2)no1` [Isocarboxazid]: the “mean cytoplasmic OPP incorporation” value was found to be 106. In the case of `CC1(C)S[C@@H]2[C@H](NC(=O)Cc3ccccc3)C(=O)N2[C@H]1C(=O)O` [Benzathine benzylpenicillin] it was 104; in that of `CC1(C)S[C@@H]2[C@H](NC(=O)Cc3ccccc3)C(=O)N2[C@H]1C(=O)O` [Benzylpenicillin sodium], 80.8. As to `CC1(C)OC2=C(C(=O)c3ccccc3C2=O)[C@H](NCc2ccccc2)[C@@H]1O`, the “mean cytoplasmic OPP incorporation” value was 38.9. For the compound `CC(C)Oc1ccc(-c2c[nH]cc2CN(C)CCN)cc1`, the “mean cytoplasmic OPP incorporation” value was found to be 100. On to `CC(CCCCC(=O)Nc1ccc(C(F)(F)F)cc1)NCCc1cnc[nH]1` (stereo unspecified) [HTMT dimaleate], for which the “mean cytoplasmic OPP incorporation” value turned out to be 100. Turning to `CC1(C)Oc2ccc(C#N)cc2[C@H](N2CCCC2=O)[C@H]1O` [Cromakalim], the “mean cytoplasmic OPP incorporation” value was found to be 98.1. The result for `FC(F)(F)c1cc(COC2CCCNC2c2ccccc2)cc(C(F)(F)F)c1` [L-733,060 hydrochloride] reads 108. In the case of `CCC(C)[C@H](NS(=O)(=O)c1cccc2ccccc12)C(=O)N[C@H](C=O)Cc1c[nH]c2ccccc12` (stereo partly specified) it was 102. The result for `COc1ccc2cc3[n+](cc2c1OC)CCc1cc2c(cc1-3)OCO2` [Berberine HCl] reads 106; that for `C[n+]1cc2c3c(ccc2c2ccc4cc5c(cc4c21)OCO5)OCO3` [Sanguinarine chloride], 42.4; that for `O=c1[nH]c2cc(Cl)ccc2c(O)c1-c1cccc(Oc2ccccc2)c1`, 103.

Regarding `O=C1NC(=O)c2c1c(-c1ccccc1)cc1[nH]c3ccc(O)cc3c21`, the “mean cytoplasmic OPP incorporation” value was determined as 51.8. Turning to `CS(=O)(=O)CCNCc1nc(-c2ccc3ncnc(Nc4ccc(OCc5cccc(F)c5)c(Cl)c4)c3c2)cs1`, the “mean cytoplasmic OPP incorporation” value stood at 102.

With `N#Cc1cc2c(OCC(O)CN3CCN(C(c4ccccc4)c4ccccc4)CC3)cccc2[nH]1` (stereo unspecified), the “mean cytoplasmic OPP incorporation” value amounted to 107.

As for `CCN(CCO)CCCC(C)Nc1ccnc2cc(Cl)ccc12` (stereo unspecified) [Hydroxychloroquine sulfate], the “mean cytoplasmic OPP incorporation” value amounted to 102. As to `CCN(CC)CCCC(C)Nc1ccnc2cc(Cl)ccc12` (stereo unspecified) [Chloroquine], the “mean cytoplasmic OPP incorporation” value was 107. In the case of `CCN(CC)CCCC(C)Nc1ccnc2cc(Cl)ccc12` (stereo unspecified) [Chloroquine diphosphate], the “mean cytoplasmic OPP incorporation” value turned out to be 105. The result for `CCN(CCO)CCCC(C)Nc1ccnc2cc(Cl)ccc12` (stereo unspecified) [Hydroxychloroquine] reads 93; that for `CCN(CC)CCCC(C)Nc1c2ccc(Cl)cc2nc2ccc(OC)cc12` (stereo unspecified) [Quinacrine dihydrochloride dihydrate], 29.5.

Consider `Cc1ccc(NC(=O)c2ccc(CN3CCN(C)CC3)cc2)cc1Nc1nccc(-c2cccnc2)n1` [Imatinib], for which the “mean cytoplasmic OPP incorporation” value was determined as 120. For `O=c1nc2ccccc2c2n1CC(CN1CCN(c3ccccc3)CC1)N2` (stereo unspecified), the “mean cytoplasmic OPP incorporation” value turned out to be 101. Take `O=C(Cc1ccccc1)Nc1nc2ccc(Cl)cc2c2nc(-c3ccco3)nn12`: the “mean cytoplasmic OPP incorporation” value came out at 104.

Regarding `O=S1(=O)c2cccc3cccc(c23)N1CCCN1CCN(c2ccc(F)cc2)CC1` [Fananserin], the “mean cytoplasmic OPP incorporation” value was determined as 103.

Turning to `Brc1ccc(C2CN3CCSC3=N2)cc1` [L-p-Bromotetramisole oxalate], the “mean cytoplasmic OPP incorporation” value is 94.5. As for `C[C@H](CCC(=O)NCCS(=O)(=O)O)[C@H]1CC[C@H]2[C@@H]3CC[C@@H]4C[C@H](O)CC[C@]4(C)[C@H]3C[C@H](O)[C@]12C` [Taurodeoxycholic acid], the “mean cytoplasmic OPP incorporation” value worked out at 99.3. As for `O=C(O)Cc1nn(Cc2ccc(Br)cc2F)c(=O)c2ccccc12` [Statil], the “mean cytoplasmic OPP incorporation” value is 98.2.

Regarding `O=C(O)c1cc(O)ccc1O` [Gentisic acid], the “mean cytoplasmic OPP incorporation” value was 101. As for `C[C@H](NC(=O)/C(C#N)=C/c1cccc(Br)n1)c1ccccc1`, the “mean cytoplasmic OPP incorporation” value turned out to be 56.2 ± 5.9.

`CCOC(=O)C=Cc1ccc(O)c(OC)c1` [Ferulic acid ethylester]: the “mean cytoplasmic OPP incorporation” value turned out to be 103. As for `C=C1C(=O)O[C@@H](CCC)[C@@H]1C(=O)O` [Butyrolactone 3], the “mean cytoplasmic OPP incorporation” value stood at 100. For `COCC[n+]1c2c(n(Cc3cnccn3)c1C)C(=O)c1ccccc1C2=O`, the “mean cytoplasmic OPP incorporation” value worked out at 35. In the case of `CC(=O)Nc1ccc(C(=O)Nc2ccccc2N)cc1`, the “mean cytoplasmic OPP incorporation” value was found to be 57.3 ± 33. In the case of `Cc1c(CN2CCN(C(=O)[C@H](C)O)CC2)sc2c(N3CCOCC3)nc(-c3cnc(N)nc3)nc12` [Apitolisib (GDC-0980, RG7422)] it was 50.7; in that of `Cc1cc(NC(=O)c2cccc(NC(=O)/C=C/CN(C)C)c2)ccc1Nc1nccc(-c2cccnc2)n1`, 96.1; in that of `CCN(CCN(C)C)C(=O)CNCc1cc(C(N)=O)ccn1`, 96.2.

Turning to `Cc1ccc(NC(=O)c2ccc(CN3CCN(C)CC3)cc2)cc1Nc1nccc(-c2cccnc2)n1` [Imatinib mesylate], the “mean cytoplasmic OPP incorporation” value was found to be 121 ± 11. Take `Cc1ccc(NC(=O)c2ccc(CN3CCN(C)CC3)cc2)cc1Nc1nccc(-c2cccnc2)n1` [Imatinib (STI571)]: the “mean cytoplasmic OPP incorporation” value was 124. With `Cc1ccc(NC(=O)c2ccc(CN3CCN(C)CC3)cc2)cc1Nc1nccc(-c2cccnc2)n1` [Imatinib Mesylate], the “mean cytoplasmic OPP incorporation” value is 130. In the case of `COc1cc(C(=O)NC(=S)Nc2cccc(NC(=O)c3ccccc3)c2)cc(OC)c1OC` it was 117. In the case of `Nc1c(O)cc(O)cc1C=Cc1ccc(O)cc1` [Aminoresveratrol sulfate], the “mean cytoplasmic OPP incorporation” value is 100. As to `O=C(CCCN1C(=O)c2cccc3cccc(c23)C1=O)NO` [Nullscript], the “mean cytoplasmic OPP incorporation” value was determined as 97.6.

These data come from the supplement of paper PMC8183993.
